PLK1 PBD inh: PLK1 (human) polo-box domain binding inhibition; Plk1 PBD binding of FITC phosphopeptide, fluorescence polarization; Potency, µM, for inactives: max response, negative = inhibition, most hits filed as inhibitors; 360,000 compounds, 2.8% hits; AID 720504; further: series mostly up to about 57 µM; on the % scale 0 is the no-effect control and ±100 the full control effect; nearly all actives have a fitted effect of over 65% in size
Target sequence (P53350 whole entry, looked up, the tested form may be a part): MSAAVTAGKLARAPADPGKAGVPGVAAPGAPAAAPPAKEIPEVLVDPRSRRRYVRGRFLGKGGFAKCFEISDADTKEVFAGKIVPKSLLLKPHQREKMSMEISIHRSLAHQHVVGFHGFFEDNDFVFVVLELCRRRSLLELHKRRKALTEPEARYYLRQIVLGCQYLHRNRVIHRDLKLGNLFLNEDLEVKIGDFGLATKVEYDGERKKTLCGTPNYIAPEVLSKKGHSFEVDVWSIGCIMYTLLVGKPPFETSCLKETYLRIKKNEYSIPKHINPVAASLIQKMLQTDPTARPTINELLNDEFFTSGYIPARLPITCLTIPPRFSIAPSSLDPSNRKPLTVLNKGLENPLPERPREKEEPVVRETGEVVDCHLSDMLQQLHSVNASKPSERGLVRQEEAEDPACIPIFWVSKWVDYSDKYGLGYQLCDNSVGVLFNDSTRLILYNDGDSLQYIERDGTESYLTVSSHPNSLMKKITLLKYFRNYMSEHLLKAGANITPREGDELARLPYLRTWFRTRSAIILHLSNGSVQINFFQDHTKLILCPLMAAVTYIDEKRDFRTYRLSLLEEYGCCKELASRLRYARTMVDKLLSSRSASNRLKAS
GCN5L2 inh: GCN5L2 (KAT2A) acetyltransferase inhibition | GCN5L2 HAT assay, ThioGlo1 CoA-SH fluorescence | Potency, µM (doses to about 58.9 µM), for the others: at the highest dose activity change, negative = inhibition, most hits filed as inhibitors | 390,000 compounds, 0.21% hits | Q92830; further: on the % scale 0 is the no-effect control and ±100 the full control effect
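qHTS, 1536-well. 20nM enzyme, pH 7.5 HEPES/EDTA/Tween-20 buffer; 15 min compound preinc., RT. Start: 75uM H3(1-25), 70uM AcCoA, 50uM ThioGlo1. Read Ex340/Em540 at t=0 (autofluorescence flag) and t=20 min.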
PTAP TSG101 blk: blocks PTAP/TSG101 interaction to inhibit HIV-1 budding. Fluorescence polarization, FITC-PTAP peptide / Tsg101 binding. Potency, µM (titrated, usually from 115 µM), for the others: at the highest dose activity change, negative = inhibition, hits mostly inhibitors. 340,000 tested, under 10 active. AID 493005; active means well fitted inhibition curve with a large enough effect in the main read-out, with a control signal flat, not every such curve was filed as active; inconclusive means small, poorly fitted or top-dose-only effect, or effect the other way, or a change in a side signal; inactive means no such curve, though single readings can be large or run the other way; further: % of control where 0% means no effect
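Fluorescence anisotropy tracks displacement of a FITC-tagged PTAP peptide (50 nM) from the Tsg101 binding domain (10 uM), following a 20 min room-temperature incubation at pH 7.5.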
VDR inh: vitamin D3 receptor (human) inhibition; P11473; VDR-SRC2-3 peptide fluorescence polarization, 2 h; Potency, µM, for inactives: max response, negative = inhibition, usual class: inhibitors; 400,000 compounds, 0.93% hits; AID 504847; further: on the % scale 0 is the no-effect control and ±100 the full control effect
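Measured by FP: displacement of SRC2-3 coactivator peptide from VDR by library compounds, following a two-hour ambient incubation.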
USP1-UAF1 inh: USP1/UAF1 (human) deubiquitinase inhibition. 390,000 compounds, 0.23% hits. Potency, µM (highest dose often 57.1 µM), for inactives: at the highest dose activity change, negative = inhibition, usual class: inhibitors. O94782. recombinant USP1/UAF1, Ub-Rhodamine cleavage fluorescence. AID 743255; further: on the % scale 0 is the no-effect control and ±100 the full control effect; nearly all actives have a fitted effect of over 60% in size
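1 nM enzyme complex + cpd, 15 min RT; start with Ub-Rho 150nM final; kinetic fluorescence ex 480/em 540, 6 reads q60 s. Buffer 50mM HEPES pH 7.8, 0.5mM EDTA, 0.1 mg/ml BSA, 1mM TCEP, 0.01% Tween-20.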
* hit, by the source's call. This is a sample that favours compounds with a hit; in the whole collection about 3% have one here. Unless noted, the call rests on the fitted dose curve; in most records, active means well fitted curve in the direction sought with a large enough effect; inconclusive means small, poorly fitted or top-dose-only effect, or another doubt; inactive means no such curve, though single readings can be large; an effect the other way counts as inactive or inconclusive. Potency means the concentration at half of the fitted maximal effect.

How did N#CC(c1nc2ccccc2nc1N1CCOCC1)S(=O)(=O)c1ccccc1 (stereo unspecified) do in these assays?
PLK1 PBD inh: -19%; GCN5L2 inh: 0%; PTAP TSG101 blk: -6%; VDR inh: -10%; USP1-UAF1 inh: -10%

How did Cc1cccc(OCCSc2nc3ccc(NC(=O)COc4ccccc4)cc3s2)c1 do in these assays?
GCN5L2 inh: -5%; VDR inh: -5%; USP1-UAF1 inh: -9%

How did COC(=O)C1=C(C)N(c2cccc(OC)c2)C(=O)/C1=C\c1ccco1 do in these assays?
PLK1 PBD inh: 30µM*; GCN5L2 inh: -5%; PTAP TSG101 blk: 2%; VDR inh: inconclusive; USP1-UAF1 inh: -18%

What do the screens show for `Cc1cccn2cc(-c3cccc(NC(=O)C(C)C)c3)nc12`?
GCN5L2 inh: -2%; VDR inh: 9%; USP1-UAF1 inh: -14%

What do the screens show for `O=C(CN1C(=O)C(=O)N(Cc2ccco2)C1=O)c1c[nH]c2ccccc12`?
PLK1 PBD inh: 27µM*; GCN5L2 inh: -4%; PTAP TSG101 blk: -16%; VDR inh: -20%; USP1-UAF1 inh: -7%

How did CC1(C)CC(CC(=O)NNc2nc(-c3ccccc3)cs2)C(=O)O1 (stereo unspecified) do in these assays?
PLK1 PBD inh: 27µM*; GCN5L2 inh: 2%; PTAP TSG101 blk: -3%; VDR inh: inconclusive; USP1-UAF1 inh: -15%

How did CCNC(=S)N(CCc1c(C)[nH]c2ccc(F)cc12)Cc1cccnc1 do in these assays?
PLK1 PBD inh: 19µM*; GCN5L2 inh: 0%; PTAP TSG101 blk: 0%; VDR inh: -29%; USP1-UAF1 inh: -18%

What do the screens show for `CCOC(=O)c1cn(-c2nc(-c3ccc(Cl)c(Cl)c3)cs2)c2c(F)c(N3CCOCC3)c(F)cc2c1=O`?
PLK1 PBD inh: 0%; GCN5L2 inh: 2.5µM*; PTAP TSG101 blk: -5%; VDR inh: 1%; USP1-UAF1 inh: -3%

Results for Cc1cccc(N2C(=O)CSC23C(=O)N(CC(=O)NCCc2ccccc2)c2ccccc23)c1 (stereo unspecified) ?
GCN5L2 inh: -2%; VDR inh: -1%; USP1-UAF1 inh: -31%

What do the screens show for `O=C1c2ccccc2C(=O)N1CN(C(=O)COc1ccccc1)c1ccccc1`?
PLK1 PBD inh: -7%; GCN5L2 inh: -1%; PTAP TSG101 blk: -9%; VDR inh: -16%; USP1-UAF1 inh: -20%

How did O=C(NCc1ccc(OC(F)(F)F)cc1)c1cccc2c1C(=O)c1ccc(N3CCCCC3)cc1S2(=O)=O do in these assays?
PLK1 PBD inh: 8%; GCN5L2 inh: -1%; VDR inh: 1%; USP1-UAF1 inh: 25µM*

How did Cc1cc(C)cc(-n2cccc2/C=C2/C(=N)N3C(=NC2=O)SN=C3S(C)(=O)=O)c1 do in these assays?
PLK1 PBD inh: -12%; GCN5L2 inh: inconclusive; PTAP TSG101 blk: 0%; VDR inh: inconclusive; USP1-UAF1 inh: 0%

Results for CCCCCCSc1ccc([C@H]2N[C@@](CC(C)C)(C(=O)OC)[C@H]3C(=O)N(C)C(=O)[C@@H]23)cc1OC ?
PLK1 PBD inh: 21µM*; GCN5L2 inh: -13%; PTAP TSG101 blk: -9%; VDR inh: -28%; USP1-UAF1 inh: -2%

What do the screens show for `COc1ccc([N+](=O)[O-])cc1N(CC(O)CN1C(=O)NC(C)(C)C1=O)S(=O)(=O)c1ccc(C)cc1` (stereo unspecified)?
PLK1 PBD inh: 5%; USP1-UAF1 inh: -22%

Results for COc1ccc(-c2nn(-c3ccc(F)cc3F)c3c2cnc2ccc(F)cc23)cc1 ?
GCN5L2 inh: 17%; VDR inh: 4%; USP1-UAF1 inh: -27%

Results for O=S(=O)(c1cccc(-c2n[nH]c(=S)n2-c2ccccc2Cl)c1)N1CCOCC1 ?
PLK1 PBD inh: -23%; GCN5L2 inh: -1%; PTAP TSG101 blk: 0%; VDR inh: inconclusive; USP1-UAF1 inh: -6%

What do the screens show for `COc1ccc(NC(=O)c2ccccc2SC)cc1`?
PLK1 PBD inh: -3%; GCN5L2 inh: -3%; PTAP TSG101 blk: -1%; VDR inh: 2%; USP1-UAF1 inh: -28%

How did CCSc1nccc(-c2nn(-c3ccc(C)cc3)ccc2=O)n1 do in these assays?
PLK1 PBD inh: -9%; GCN5L2 inh: -5%; PTAP TSG101 blk: -9%; VDR inh: 5%; USP1-UAF1 inh: -13%

What do the screens show for `O=c1c2ccccc2nc2n1CCS2`?
PLK1 PBD inh: -2%; GCN5L2 inh: -1%; PTAP TSG101 blk: -8%; VDR inh: 5%; USP1-UAF1 inh: -4%

What do the screens show for `O=C(NCCCCc1ccccc1)c1ccccc1Cl`?
PLK1 PBD inh: -2%; GCN5L2 inh: -6%; PTAP TSG101 blk: -1%; VDR inh: -15%; USP1-UAF1 inh: -16%

Results for CN(C)c1ccc(C=c2c3ccccc3n3c2cc(-c2ccc(Cl)cc2)[n+]3C)cc1 ?
PLK1 PBD inh: 30µM*; PTAP TSG101 blk: 2%; VDR inh: -14%; USP1-UAF1 inh: -20%

What do the screens show for `O=S(=O)(NN1CCOCC1)c1ccc(Cl)s1`?
PLK1 PBD inh: 21µM*; GCN5L2 inh: 2%; PTAP TSG101 blk: 1%; VDR inh: 9%; USP1-UAF1 inh: -9%

What do the screens show for `CC(C(=O)Nc1ccc(O)cc1C(=O)O)N1C(=O)/C(=C\c2cccs2)SC1=S` (stereo unspecified)?
PLK1 PBD inh: 6.7µM*; GCN5L2 inh: -37%; PTAP TSG101 blk: -7%; VDR inh: 45µM*; USP1-UAF1 inh: inconclusive

What do the screens show for `O=C1Cc2ccccc2C(=O)N1Cc1ccccc1`?
PLK1 PBD inh: inconclusive; GCN5L2 inh: -2%; PTAP TSG101 blk: -4%; VDR inh: -2%; USP1-UAF1 inh: 3.2µM*

What do the screens show for `O=C1C=CC(=C(c2ccc(O)cc2)c2ccc(O)cc2)C=C1`?
PLK1 PBD inh: 5%; GCN5L2 inh: 1%; PTAP TSG101 blk: -2%; VDR inh: 50µM*; USP1-UAF1 inh: -12%

What do the screens show for `Cc1ccc(S(=O)(=O)N2CCN(C(=O)COc3ccc(NC(=O)c4ccco4)cc3)CC2)cc1`?
PLK1 PBD inh: 17µM*; GCN5L2 inh: -5%; PTAP TSG101 blk: 2%; VDR inh: -24%; USP1-UAF1 inh: -14%

Results for CCOC(=O)c1sc2c(c1C)c(=O)n(Cc1ccccc1)c(=O)n2CCN(C)C ?
PLK1 PBD inh: -5%; GCN5L2 inh: -2%; PTAP TSG101 blk: -5%; VDR inh: 0%; USP1-UAF1 inh: -24%

What do the screens show for `COc1ccc(CCNC(=O)c2ccc3c(c2)N(Cc2ccc(F)cc2)CCS3)cc1OC`?
PLK1 PBD inh: 30µM*; GCN5L2 inh: -14%; PTAP TSG101 blk: 0%; VDR inh: inconclusive; USP1-UAF1 inh: -16%

Results for CCOc1ccc(CN2C(=O)c3ccccc3Sc3ccc(C(=O)O)cc32)cc1 ?
GCN5L2 inh: 4%; VDR inh: 13%; USP1-UAF1 inh: -7%

What do the screens show for `COc1ccccc1C(=O)NCCn1cc(SCc2ccc(C)cc2)c2ccccc21`?
GCN5L2 inh: -13%; VDR inh: -18%; USP1-UAF1 inh: -26%

How did CCc1ccc(OCC(=O)N(Cc2ccc(C)o2)C2CCS(=O)(=O)C2)cc1 (stereo unspecified) do in these assays?
GCN5L2 inh: -5%; VDR inh: 16%; USP1-UAF1 inh: -24%
